Measured values: PubChem BioAssay AID2384 (Southern Research Specialized Biocontainment Screening …, 2010)
The whole screen tested about 2,300 compounds, of which about 1,100 (48%) were called active. The set was probably picked from earlier hits. The list shows a part of the results. Potency and affinity values are given separately. Unmarked numbers belong to inactive results. No rule for the calls is given here.

assay: S. typhi counter-screen signal inhibition – fluorescence, 4 h, counter-screen for PhoP regulon inhibitor project, dose response (AID 2384); conditions: S. typhi GFP reporter counter-screen; series mostly up to 150 µM; inhibition: at the top concentration

Row | SMILES | inhibition
1 | C#CCOCCOCCOCCNc1nc(N2CCN(C(=O)CCCCCCCCCCNC(=O)[C@H](CO)n3cc(CCCSC)nn3)CC2)nc(N2CCN(C(=O)CCCCCCCCCCNC(=O)[C@H](CCCN=C(N)N)n3cc(C[C@@H](C)CC)nn3)CC2)n1 | -11.9%
2 | C#CCOCCOCCOCCNc1nc(N2CCN(C(=O)CCCCCCCCCCNC(=O)[C@H](CCCCN)n3cc(C[C@@H](C)CC)nn3)CC2)nc(N2CCN(C(=O)CCCCCCCCCCNC(=O)[C@@H]([C@H](C)O)n3cc(C)nn3)CC2)n1 | 9.45%
3 | C#CCOCCOCCOCCNc1nc(N2CCN(C(=O)CCCCCCCCCCNC(=O)Cn3cc(C[C@@H](C)O)nn3)CC2)nc(N2CCN(C(=O)CCCCCCCCCCNC(=O)[C@H](CCCN=C(N)N)n3cc(C[C@@H](C)CC)nn3)CC2)n1 | 7.83%
4 | CCN(CC)CCCNC(=O)c1c(O)c2c([nH]c1=O)CCCC2 | 1.16%
5 | COc1cc(C(=O)Nc2ccc3c(c2)OCCO3)ccc1OC(C)C | 2.98%
6 | Cc1ccc(S(=O)(=O)N2CCOCC2)cc1NC(=O)CSc1nc(N)cc(=O)[nH]1 | -11%
7 | C[C@@H](CO)NC(=O)c1ccc2c3n(nc2c1)-c1ccc(Cl)cc1CO3 | -3.51%
8 | Cc1nc2nc(COc3ccccc3)nn2c(C)c1Cl | 14.8%
9 | CC(C)C(=O)Nc1ccccc1-c1nc2ccccc2[nH]c1=O | 4.85%
10 | O=C(/C=C/c1ccccc1)OCc1cnc(Cl)s1 | -16.4%
11 | O=C(/C=C/c1ccccc1)NC(=S)N1CCSCC1 | -4.32%
12 | CCc1nnc(NS(=O)(=O)c2ccc(NC(=S)NC(=O)/C=C/c3ccc(C(C)C)cc3)cc2)s1 | 39.2%
13 | COc1ccccc1-n1c(SCC(=O)O)nnc1-c1ccc(S(=O)(=O)N2CCCCC2)cc1 | 16.1%
14 | O=C(CCSCc1ccccc1F)NCc1cccs1 | 6.35%
15 | Nc1cc(N2CCOCC2)c(Cl)cc1[N+](=O)[O-] | -13%
16 | O=C(NC1CC1)C1CCN(C2CCN(C(=O)Cc3ccc(F)cc3)CC2)CC1 | -14.2%
17 | Cc1ccc(NC(=O)C(=O)NNC(=O)c2cccs2)cc1 | 26.1% [at 2.34 µM]
18 | COC(=O)c1ccc(NC(=S)NNC(=O)c2ccccc2)cc1 | 20.3%
19 | O=C(NNC(=O)c1cccs1)c1ccc2ccccc2c1 | 27.6%
20 | COc1cc(C(=O)NC(=S)Nc2cccc3nc(C)ccc23)cc(OC)c1OC | 36.5%
21 | COc1ccc(-c2noc(CCC(=O)Nc3cccc(C)c3)n2)cc1 | 13.1%
22 | CCCC(=O)N1CCN(c2ccc(NC(=S)NC(=O)c3cccc(C)c3)cc2)CC1 | -4.38%
23 | CC1(C)CC(=O)C(C(=O)/C=C/NCCc2ccccc2)C(=O)C1 | 20.5%
24 | Cc1ccc(-c2cc(N)nc(-c3ccccc3)c2)cc1 | 33%
25 | O=C1C(SCCO)=C(SCCO)C(=O)c2ccccc21 | 24.9%
26 | O=C(O)c1ccc(NC2=C(Cl)C(=O)c3ccccc3C2=O)cc1 | -19.2%
27 | CC(C)C(NS(=O)(=O)c1cccc2nsnc12)C(=O)N1CCn2c1nc1ccccc12 (stereo not given) | 20.8%

Row | SMILES | inhibition
28 | COc1cccc(N2CCN(C(=S)NCc3ccco3)CC2)c1 | -37.1%
29 | COc1ccc(Nc2nc(-c3ccccc3)nc3ccccc23)cc1S(=O)(=O)N1CCOCC1 | -6.61%
30 | C=CCn1c(O)c(N=NC(=O)c2cccnc2)c2cc(Br)ccc21 | -3.27%
31 | COc1cccc(C(=O)CC(=O)C(=O)Nc2cc(OC)c(OC)c(OC)c2)c1 | 11.7%
32 | Cc1cc(C)cc(N(C(=O)CNC(=O)c2cccs2)C(C(=O)NC2CCCC2)c2cccnc2)c1 (stereo not given) | 16.6%
33 | CCc1c(C)nc2cc(-c3cc(OC)cc(OC)c3)nn2c1N1CCCC1 | 12.4%
34 | CCN1CCc2c(C#N)c(NCc3ccccc3)nc(NCCO)c2C1 | 10.4%
35 | Cc1[nH]nc2c1C(C1CC=CCC1)C(C#N)=C(N)O2 (stereo not given) | -21.3%
36 | C#CC(=O)N(c1cccc(OC)c1)C(C(=O)NC1CCCC1)c1cccs1 (stereo not given) | -6.44%
37 | COc1ccc(CCC(=O)NCc2cn3ccccc3n2)cc1 | -5.49%
38 | CCOCCCNC(=O)C(c1ccc(OC)cc1)N(Cc1cccs1)C(=O)c1ccccn1 (stereo not given) | -14%
39 | S=C(Nc1ccccc1Cl)N(Cc1ccccc1)Cc1ccccn1 | -17%
40 | COc1ccc(-c2nc3ccc(C(=O)NCC(OC)OC)cc3nc2-c2ccc(OC)cc2)cc1 | -2.98%
41 | O=C(CCCc1ccccc1)Nc1cccnc1 | 8.17%
42 | COCCCNC(=O)c1cc(OC)c(OC)c(OC)c1 | -18.1%
43 | O=c1c2ccccc2ncn1Cc1ccc(Cl)cc1 | 5.03%
44 | CCOC(=O)CSc1nnc2c(n1)C1(C)CCC2C1(C)C (stereo not given) | 0.17%
45 | O=C(O)/C=C/c1cn(-c2ccccc2)nc1-c1cc2ccccc2oc1=O | -6.24%
46 | CCC(C)(C)NC(=O)COc1ccc(C(=O)c2ccccc2)cc1 | 3.67%
47 | Cc1cccc(OCC(=O)NNc2c3ccccc3nc3ccccc23)c1 | 8.34%
48 | Cc1ccc(OCC(=O)N2CCN(S(C)(=O)=O)CC2)cc1 | 13.9%
49 | CCOc1ccc(NC(=O)CN(C)S(=O)(=O)c2cccs2)cc1 | 14.8%
50 | COc1ccc(Cl)cc1S(=O)(=O)N1CCN(C(=O)c2ccco2)CC1 | 20.3%
51 | CCOC(=O)c1ccc(S(=O)(=O)N2CCN(CCC#N)CC2)cc1 | -7.98%
52 | CCOC(=O)N1CCN(C(=S)NC(=O)c2ccc(Br)cc2)CC1 | 6.72%
53 | CCOC(=O)N1CCN(CC(=O)Nc2ccc(F)cc2F)CC1 | 4.71%
54 | COc1ccc(N(CCCN2C(=O)c3cccc4cccc(c34)C2=O)C(=O)c2cccnc2)cc1 | 7.69%

Row | SMILES | inhibition
55 | C/C(=N\NC(=O)COc1ccccc1[N+](=O)[O-])c1cccs1 | 4.14%
56 | O=C(Cn1c(=O)oc2cc(S(=O)(=O)N3CCCC3)ccc21)N1CCN(c2ccccc2F)CC1 | -19.8%
57 | CCn1cc(C(=O)O)c(=O)c2cc(F)c(N3CCN(C(=S)NC(=O)c4ccccc4F)CC3)cc21 | 7.79%
58 | CC1CCCN(C(=O)Cn2c(=O)oc3cc(S(=O)(=O)N4CCCCC4)ccc32)C1 (stereo not given) | -8.49%
59 | CCN(CC)c1cc(C)c2cc(NC(=O)c3ccccc3F)ccc2n1 | 16.7%
60 | N=C1c2ccccc2CN1c1ncccn1 | 24.2%
61 | COCCCNc1c2c(nc3nnnn13)CCCC2 | -14.2%
62 | CCN(CC)S(=O)(=O)c1ccc(N2CCOCC2)c(C(=O)O)c1 | 10.2%
63 | CCN(CC)CCOC(=O)c1cc(Cl)c(N)cc1OC | -7.05%
64 | COc1ccc(C(CC(=O)O)NC(=O)C2CCCCC2)cc1 (stereo not given) | -13.5%
65 | COc1ccc(CCNC(=O)Cn2c(=O)n(CC3CCCO3)c(=O)c3ccccc32)cc1OC (stereo not given) | 6.95%
66 | COc1ccc(OC)c(-c2cc(C(=O)Nc3ccc(F)cc3F)no2)c1 | -17%
67 | Cc1nc(N2CCOCC2)c2c(C)c(C(=O)Nc3ccccc3C(F)(F)F)sc2n1 | -9.31%
68 | O=C(Cn1nc(Cl)nc1Cl)c1ccc([N+](=O)[O-])cc1 | 30.1%
69 | CC1CC(C)CN(S(=O)(=O)c2ccc3c(c2)oc(=O)n3CC(=O)N(C)Cc2ccccc2)C1 (stereo not given) | -12.7%
70 | Cc1cc(=O)n2nc(N3CCCC(C(=O)NC4CCCCC4C)C3)sc2n1 (stereo not given) | -27.6%
71 | Cc1nnc(SCC(=O)Nc2cc(S(=O)(=O)N3CCCC3)ccc2Cl)s1 | 7.35%
72 | CCOc1ccc(S(=O)(=O)N2CCC(C(=O)NCCN3CCOCC3)CC2)cc1C | -8.84%
73 | CCCCCCCCn1ccc(=N)cc1 | 16.7%
74 | CCN(CC)CCn1nc(C)nc1-c1ccccc1O | 26.3%
75 | CCN1c2ccccc2NC2N=C(OC)C(c3ccccc3)C21 (stereo not given) | 10%
76 | O=C(Nc1ccc(F)cc1)c1ccc2snnc2c1 | -0.59%
77 | Clc1ccc(CN2CCN(/N=C/c3ccco3)CC2)cc1 | -9.25%
78 | C=CCn1c(C)cc(C(=O)CSc2n[nH]c(N)n2)c1C | 17.4%
79 | COc1ccc(NC(=O)N2CCc3ccccc32)cc1 | 6.46%
80 | O=C(CCl)NC1CCCc2ccccc21 (stereo not given) | 17%
81 | Cc1c(NC(=O)OCc2ccccc2)c(=O)n(-c2ccccc2)n1C | 6.31%

Row | SMILES | inhibition
82 | Cc1c(-n2cc(C(=O)c3ccccc3O)cc(C#N)c2=O)c(=O)n(-c2ccccc2)n1C | -26%
83 | Cc1csc2ncc(C(=O)Nc3ccon3)c(=O)n12 | -27.3%
84 | O=C(CCn1cccc1)Nc1ccc(OC(F)(F)F)cc1 | 6.96%
85 | O=C(O)C1CCCCC1C(=O)NCCc1ccncc1 (stereo not given) | -33.6%
86 | COc1ccc(N(C(=O)c2cccnc2)S(=O)(=O)c2ccc(F)cc2)cc1 | 9.91%
87 | O=C(Nc1ccc(S(=O)(=O)N2CCCC2)cc1)c1cccnc1 | -28.6%
88 | CCOC(=O)C(O)(NC(=O)c1cccnc1)C(F)(F)F (stereo not given) | -35.3%
89 | N/C(=N\OC(=O)COc1ccc2ccccc2c1)c1ccccn1 | 23.6%
90 | N/C(=N\OC(=O)C(c1ccccc1)c1ccccc1)c1ccncc1 | 5.38%
91 | O=C(O)c1[nH]c2ccc(Br)cc2c1CCN1C(=O)c2cccc([N+](=O)[O-])c2C1=O | -4.29%
92 | CCOC(=O)C(NC(C)=O)(OCc1ccc(F)cc1)C(F)(F)F (stereo not given) | -10.7%
93 | COc1cccc(/C=N/NC(=O)CNC(=O)CCc2ccccc2)c1O | 33.1%
94 | COc1ccc(C2CC(=O)N3CN(Cc4ccco4)CSC3=C2C#N)cc1 (stereo not given) | 26.7%
95 | C=CCNC(=O)NC(=O)COC(=O)/C(C#N)=C/c1ccc(OC)cc1 | -18.2%
96 | N/C(=N\OC(=O)N1CCOCC1)c1ccccc1 | -11.4%
97 | O=C(Nc1cccc(OCC(=O)N2CCOCC2)c1)c1cccc([N+](=O)[O-])c1 | 6.44%
98 | CCC(C)(c1ccc(C(=O)OC)s1)c1ccc(C(=O)OC)s1 | -5.73%
99 | CC(C)(C)c1ccc(NC(=O)COc2ccc(-n3ccnc3)cc2)cc1 | 38.1%
100 | CCOC(=O)C1CCN(Cc2nc(-c3ccc(OC)c(OC)c3)no2)CC1 | 1.43%
101 | CC1=C([N+](=O)[O-])C(c2ccccc2)C2=C(N1)c1ccccc1C2=O (stereo not given) | 5.99%
102 | CCSC1=NCN(CCCC(=O)O)CN1 | 18.6%
103 | COc1ccc(CC(=O)Nc2ncc([N+](=O)[O-])s2)cc1OC | 20.6%
104 | Cc1ccc(CNC(=O)CCC(=O)Nc2nnc(C)s2)cc1 | -21.4%
105 | O=C(Nc1ccc(N2CCOCC2)cc1)c1ccc(S(=O)(=O)NCc2ccco2)cc1 | 3.82%
